An excerpt weighted towards active compounds, which were near 9% of everything screened.
HPGD block: inhibitors of human 15-hydroxyprostaglandin dehydrogenase (HPGD) | P15428 | purified HPGD, NADH fluorescence kinetic, PGE2 substrate | Potency, µM, most hits filed as inhibitors | actives 4.3% (n = 150,000) | AID 894
Target sequence (P15428 whole entry, looked up): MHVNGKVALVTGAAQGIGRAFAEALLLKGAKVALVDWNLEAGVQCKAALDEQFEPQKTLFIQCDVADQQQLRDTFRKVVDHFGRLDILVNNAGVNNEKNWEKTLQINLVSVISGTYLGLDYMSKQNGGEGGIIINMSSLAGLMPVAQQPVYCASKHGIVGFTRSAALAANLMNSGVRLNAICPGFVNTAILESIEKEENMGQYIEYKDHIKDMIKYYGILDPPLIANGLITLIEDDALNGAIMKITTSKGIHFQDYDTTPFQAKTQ
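NADH formation kinetics: reaction with 30 uM PGE2 and 1 mM NAD+ (final), 20 nM enzyme, Tris-HCl pH 8 with Tween 20, after 15 min compound preincubation at room temperature. Fluorescence change, last versus first of five reads.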
ALDH1A1 inh: blocks purified human ALDH1A1 activity. Potency, µM (highest dose often 75.3 µM), most hits filed as inhibitors. P00352. Purified ALDH1A1, NADH fluorescence, propionaldehyde substrate. actives 7.3% (n = 220,000)
Lamin A splicing: modulators of lamin A splicing. actives 0.01% (n = 200,000). AID 1487. Potency, µM (highest dose often 46.1 µM), usual class: inhibitors. HeLa LMNA splicing GFP/RFP minigene ratio, 48 h; active = well fitted inhibition curve with a large enough effect in the signal ratio, with a control signal flat, not every such curve was filed as active; inconclusive = small, poorly fitted or top-dose-only effect, or effect the other way, or a change in a side signal; the % refers to the signal ratio
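S3 HeLa stable clones carrying a lamin A-EGFP splicing minigene plus DsRed2 were seeded at 600 cells/well in Opti-MEM with 2% FBS, pin-dosed and incubated 48 h at 37°C. Acumen cytometry (488 nm) gave the GFP/RFP total-intensity ratio.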
Luc counter: Kinase-Glo luciferase inhibition (counter-screen). Kinase-Glo luciferase, ATP luminescence, 8 min. actives 0.28% (n = 200,000). Potency, µM (top dose mostly 38.3 µM), most hits filed as inhibitors; active = well fitted curve in the direction sought with a large enough effect; inconclusive = small, poorly fitted or top-dose-only effect, or another doubt; inactive = no such curve, though single readings can be large; an effect the other way counts as inactive or inconclusive; note: nearly all actives have a fitted effect of over 60% in size
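Recombinant Kinase-Glo luciferase, 10 uM ATP (linear range), luciferin; imidazole pH 7.2 / KCl / MgCl2 / Tween / BSA buffer; 8 min RT; luminescence.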
IMPase Li cell: IMPase inhibition in cells with lithium potentiation. CHO-M1 cells, IP1 TR-FRET (IP-One), carbachol + lithium. Potency, µM (series often up to 59.4 µM), usual class: inhibitors. actives 0.35% (n = 210,000); active = well fitted curve in the direction sought with a large enough effect; inconclusive = small, poorly fitted or top-dose-only effect, or another doubt; inactive = no such curve, though single readings can be large; an effect the other way counts as inactive or inconclusive;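 note: IP1 builds up when IMPase is blocked and the TR-FRET signal falls; nearly all actives have a fitted effect of over 50% in size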
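CHO cells stably expressing M1 receptor (2000/well, cultured 16–30 h) treated 30 min at 37C with compound plus low lithium. Cytosolic IP1 by TR-FRET (665/620 ratio and 620 channel) after 10 min lysis; AC50 by Hill fit.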
Hits are given with their value; - = inactive; ? = inconclusive; . = not tested or not shown; [ ] = another dose, or the depositor's remark. Unless noted, calls come from the whole dose curve; as a rule, active = well fitted inhibition curve with a large enough effect (not every such curve was filed as active); inconclusive = small, poorly fitted or top-dose-only effect, or another doubt; inactive = no such curve, though single readings can be large or run the other way.

SMILES | HPGD block | ALDH1A1 inh | Lamin A splicing | Luc counter | IMPase Li cell
N#Cc1cc([N+](=O)[O-])ccc1NC(=O)COC(=O)C12CC3CC(CC(C3)C1)C2 | . | 22µM | . | - | -
O=c1c(Cl)nc2cc(Cl)ccc2n1CCNc1ncc(C(F)(F)F)cc1Cl | - | - | ? | - | -
COc1ccccc1OCc1nc2ccccc2[nH]1 | - | - | - | - | -
CCOC(=O)c1c(NC(=O)CN(C)C)sc(C(=O)N(CC)CC)c1C | - | ? | -[0.0737 µM] | - | -
CC(=O)NNC(=S)NCCc1ccccc1 | . | - | - | - | -
COc1ccc(-c2nc(C(F)(F)F)c(OC)o2)cc1OC | - | - | - | - | -
Cc1cc2c(=O)n(Cc3ccco3)c(SCC(=O)c3ccc(Cl)s3)nc2s1 | 28µM | 16µM | - | - | -
COc1ccc(/C=C/C(=O)NC2=NCCS2)cc1OC | . | ? | . | - | -
Cc1ccc(/C=C/C(=O)N2CCN(c3ccc(F)cc3)CC2)o1 | - | ? | ? | - | -
Cc1ccc2cccc(S(=O)(=O)N3CCCc4ccccc43)c2n1 | . | - | - | - | -
COC(=O)/C=C/c1cccc([C@H]2[C@@H]3C=CC[C@@H](C)[C@@H]3C(=O)N2Cc2ccccc2)c1 | - | ? | . | - | -
CC(C)Oc1ccc(CNC(=O)c2cnc3sc(N4CCCCCC4)nn3c2=O)cc1 | . | . | - | . | .
O=S1(=O)c2ccccc2N=NN1Cc1ccc(Cl)c(Cl)c1 | 5.6µM | 2.5µM | - | - | -
N#Cc1c(NC(=O)C2CC(Cl)=CCC2C(=O)O)sc2c1CCCC2 (stereo not drawn) | . | 18µM | . | - | -
COc1ccc2c(c1)Cc1sc(NC(=O)c3cccnc3)nc1-2 | . | 3.5µM | - | - | -
CCOC(=O)/C(C(=O)Nc1ccccc1Br)=C1/NC(C)(C)Cc2ccccc21 | - | 28.2µM | - | - | -
CCCn1c(SCC(=O)c2ccc3c(c2)NC(=O)CO3)nc2ccccc21 | - | 3.2µM | ? | - | -
Cc1cccc(CNc2ncnc3ccc(-c4ccoc4)cc23)c1 | ? | ? | ? | - | -
Cc1[nH]n(C(N)=S)c(=O)c1N=Nc1ccc2ccccc2c1 | . | 7.9µM | ? | - | -
Cn1nnnc1SCC(=O)Nc1ccccc1-c1ccccc1 | - | 12.6µM | - | - | -
CCOCC(=O)Nc1nnc(COc2ccc(Cl)cc2)s1 | 11µM | 3.5µM | ? | - | -
CCCCNC(=O)CSc1nc2cc3c(cc2c(=O)n1CCCC(=O)NCc1ccc(OC)cc1)OCO3 | . | . | - | . | .
Cc1cc(C)n(CC(=O)n2c(C)c(C)c3ccccc32)n1 | - | - | - | - | -
CN(C)/C=C1\C(=O)N(c2ccc([N+](=O)[O-])cc2)N=C1c1ccccc1 | - | 25.1µM | ? | - | -
NC(=O)NNc1cccc(Cl)n1 | . | 35.5µM | . | - | -
SMILES | HPGD block | ALDH1A1 inh | Lamin A splicing | Luc counter | IMPase Li cell
O=C(c1csc2c1CCCC2)N1CCCCC1 | 1.6µM | - | - | - | -
COc1ccc(Cl)cc1NC(=O)CSc1cc(C)[nH]c(=O)n1 | . | . | - | . | .
CCn1c(O)c(/C=N/N=C2CCCC2)c2ccc(C3=NNC(=O)CC3)cc21 | 16µM | ? | - | - | -
O=C(NCCCCc1ccccc1)c1ccccc1Cl | . | - | . | - | -
CCN1CCCC1CNCC(O)COc1ccc(C(C)(C)C)cc1C (stereo not drawn) | . | - | . | - | -
COc1ccccc1CN=Cc1[nH]c2ccc(Br)c(Cl)c2c1O | 13µM | 0.79µM | - | - | 7.1µM
CC(=O)C1=C(C)NC(SCC(=O)c2ccc(C)cc2)=C(C#N)C1c1ccco1 (stereo not drawn) | 28.2µM | 10µM | - | - | -
N#CC1=C(N)N(c2ccccc2C#N)C2=C(C(=O)CCC2)C1c1ccsc1 (stereo not drawn) | - | 25µM | - | - | -
COCCn1c(=O)[nH]c(=O)c2cc(C(=O)c3cc(Cl)ccc3O)cnc21 | . | ? | ? | - | -
S=c1[nH]nc(-c2n[nH]c3c2CCC3)n1/N=C/C=C/c1ccco1 | . | 7.1µM | . | . | .
O=C(NNC(=S)Nc1ccc(Cl)c(Cl)c1)c1ccccn1 | . | 3.2µM | . | - | -
CN(C)c1ccc(CNC(=O)C2(C)C=CCN2C(=O)c2ccccc2)cc1 (stereo not drawn) | - | 18µM | . | - | -
COc1ccc(NC(=O)Nc2ccccc2C(N)=O)cc1 | . | - | . | 8.9µM | -

Source: PubChem BioAssay
